Reference: PubChem BioAssay (NCI)
“And” between values parts separate entries of the source, which are not always exact repeats. Equal entries are not always repeated. About 79,000 compounds went through this panel and 15% of them were active in at least one assay; those are over-represented in the sample as a whole. Rule as the data show it: active = growth inhibition above about 70%; inactive = the rest.

How the values were obtained:
[1] = NCI Yeast Anticancer Drug Screen. Data for the rad50 strain (AID 155);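 also: 0% = growth of vehicle-only cultures of the same strain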; conditions: S. cerevisiae rad50 strain growth inhibition, stronger effect = higher value; at 50.0 µM unless noted
Outline: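 Yeast carrying a defined DNA repair defect were exposed to test compounds, and growth was compared with vehicle-treated controls to give percent inhibition.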

[2] = NCI Yeast Anticancer Drug Screen. Data for the mec2-1 strain (AID 157); conditions: S. cerevisiae mec2-1 strain, stronger effect = higher value; at 50.0 µM unless noted
Outline: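 Using mec2-1 yeast: add compound, measure growth, express inhibition versus vehicle-treated cultures.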

[3] = NCI Yeast Anticancer Drug Screen. Data for the sgs1 mgt1 strain (AID 161);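 also: 0% = growth of cultures given vehicle only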; conditions: S. cerevisiae sgs1 mgt1 strain, stronger effect = higher value; at 50.0 µM unless noted
Outline: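 Growth of a repair-deficient yeast mutant was monitored after compound treatment and expressed as inhibition relative to vehicle-treated cultures.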

[4] = NCI Yeast Anticancer Drug Screen. Data for the cln2 rad14 strain (AID 165);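 also: 0% = growth equal to vehicle treated cultures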; conditions: S. cerevisiae cln2 rad14 strain, stronger effect = higher value; at 50.0 µM unless noted
Outline: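 Yeast strain cln2 rad14, bearing defects in cell cycle control and DNA repair, serves as the test system; values reflect growth inhibition compared with vehicle.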

[5] = NCI Yeast Anticancer Drug Screen. Data for the bub3 strain (AID 167); conditions: S. cerevisiae bub3 mutant strain, stronger effect = higher value; at 50.0 µM unless noted
Outline: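 Compounds were applied to a genetically altered yeast strain carrying a cell-cycle control defect. Growth inhibition was scored against vehicle-treated controls.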

[6] = NCI Yeast Anticancer Drug Screen. Data for the mlh1 rad18 strain (AID 175); conditions: S. cerevisiae mlh1 rad18 strain growth inhibition, stronger effect = higher value; at 50.0 µM unless noted
Outline: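 Steps: expose repair-defective yeast to compound; measure growth; express inhibition against vehicle-treated controls.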

Measured: growth inhibition

O=C1C(NCCc2cc(Br)c(O)c(Br)c2)=CC(=O)c2ncccc21
inactive: [1] 31.9% | [2] 37% | [3] 33.9% | [4] 18.2% | [5] 34% | [6] 28.4%

CN(C1=CC(=O)c2ccccc2C1=O)C1CCCCC1
inactive: [1] 14.1% | [2] 49.5% | [3] 37.4% | [4] -7.05% | [5] 63% | [6] 42.2%

COc1ccc2c(c1)Cc1cc(NC(C)=O)ccc1-2
inactive: [1] -4.55% | [2] -11.2% | [3] 21.5% | [4] -47.9% | [5] 4.1% | [6] 13.1%

NCc1ccc(F)cc1
inactive: [1] 24.9% | [2] -10.7% | [3] 32% | [4] 12.7% | [5] 2.4% | [6] 26.5%

CC(=O)ONC(C(=O)C(C)(C)C)C(=O)C(C)(C)C
inactive: [1] -1.4% | [2] -4.4% | [3] -3.9% | [4] 24.7% | [5] -2.7% | [6] -4.8%

CCCCN(CCCC)C(=N)c1ccccc1C
inactive: [1] 4.8% | [2] -13.9% | [3] 10.9% | [4] -23.6% | [5] 1.55% | [6] -3.35%

N=C1OCCN1/N=C/c1ccc([N+](=O)[O-])o1
inactive: [1] 33.4% | [2] -2.3% | [3] 66.8% | [4] -3.5% | [5] 20.6% | [6] 52.2%

CC1CCC2(C(=O)O)CCC3(C)C(=CCC4C5(C)CCC(O)C(C)(C)C5CCC43C)C2C1C (stereo not given)
inactive: [1] 12.8% and 11.4% | [2] 11.3% and 0.15% | [3] 12.3% and -9.2% | [4] 0.45% and 16.4% | [5] 5.8% and -7.4% | [6] 14.4% and 0.85%

O=c1[nH]c(=O)c2nc(-c3cccnc3)cnc2[nH]1
inactive: [1] 2.8% | [2] -0.1% | [3] -9.7% | [4] 1.6% | [5] 0.85% | [6] 7.45%

CC(=O)NC1(NC(C)=O)C2CC(C1Cc1ccccc1)C(C)(C)C2C (stereo not given)
inactive: [1] 4.75% | [2] -14.7% | [3] -18.6% | [4] -11.6% | [5] -43.5% | [6] -38.5%

CC(CN(CP(=O)([O-])[O-])CP(=O)([O-])[O-])N(CP(=O)([O-])[O-])CP(=O)([O-])[O-].N.N.[Pt+2] (stereo not given)
inactive: [1] -18.6% | [2] -20.5% | [3] -18.9% | [4] 23.6% | [5] 9.9% | [6] -10.8%

CN1CCC/C1=N\C(=Nc1ccccc1)N1CCCC1
inactive: [1] 7.95% | [2] -1.8% | [3] -6.05% | [4] 12.5% | [5] -4.35% | [6] -9.15%

Nc1ncc(C(=O)O)s1
inactive: [1] -17.3% | [2] -4.6% | [3] -23.1% | [4] 7.35% | [5] 3.35% | [6] -4.8%

Cc1cc([N+](=O)[O-])cc(Br)c1N
inactive: [1] 23.1% | [2] 11.1% | [3] -1.6% | [4] 3.25% | [5] 0.25% | [6] 25.4%

N#CC1(OC2CCCCO2)Cc2ccccc2C1 (stereo not given)
inactive: [1] 16.8% | [2] 2.45% | [3] -13.3% | [4] -48.9% | [5] -5.45% | [6] -1.15%

NC(=O)NCCCC(N)C(=O)O (stereo not given)
inactive: [1] 7.7% and -23.9% | [2] -16.2% and -16.6% | [3] -5.85% and -13.1% | [4] -2.4% and 2.9% | [5] 9.45% and -39.5% | [6] -10.4% and -14.9%

COc1ccc(/C=N/NC(=S)NN)cc1
inactive: [1] -6.6% | [2] 9.1% | [3] 13% | [4] -18.9% | [5] 33.6% | [6] 13.2%

c1ccc(CN(Cn2cccn2)Cn2cccn2)nc1
inactive: [1] 7.15% | [2] -9% | [3] 23.1% | [4] 23.9% | [5] -0.4% | [6] 34.8%

COc1cc(Br)c(CC(NC=O)c2ccc(OC)c(OC)c2OC)cc1OC (stereo not given)
inactive: [1] 0.4% | [2] -0.1% | [3] -6.95% | [4] -7.8% | [5] -1.5% | [6] 23.9%

Cc1cccc(NC(=O)C(=O)C(C(=O)c2ccc3ccccc3c2)C2OC(=O)c3ccccc32)c1C (stereo not given)
inactive: [1] -3.95% | [2] 4.75% | [3] 13.5% | [4] -59.5% | [5] 5.75% | [6] -6.75%
